Source: PubChem BioAssay AID1159580 (chemical genetic matrix, 2015)
The campaign covered roughly 5,500 compounds. About 2,000 (36%) were called active. About 18% were inconclusive and are not listed. Cut-off read from the data, not from the text of the source: active = normalized growth mostly below about 0.91 (no sharp cut-off); inconclusive = no clear call, values can overlap the other calls; inactive = mostly above about 0.92. Some of the results follow.

Experiment: chemical genetic growth profiling, strain panel (AID 1159580);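 note: tested at 20 µM; growth read once vehicle control cultures reached saturation at 30 °C; 1 = growth at the plate median or of vehicle wells; lower values mean less growth of the strain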
Settings: growth OD

Measured: normalized growth

O=c1c(-c2ccc3c(c2)OCO3)coc2cc(O)ccc12
inactive: S. cerevisiae deletion strains, locus YJR043C, strain POL32, active compounds read low 1 | S. cerevisiae deletion strains, locus YJR075W, strain HOC1, active compounds read low 1.02 | S. cerevisiae deletion strains, locus YKL009W, strain mrt4, active compounds read low 0.963 | S. cerevisiae deletion strains, locus YKL068W, active compounds read low 0.994 | S. cerevisiae deletion strains, locus YKL085W, strain MDH1 (second series), active compounds read low 0.995 | S. cerevisiae deletion strains, locus YKL085W, strain MDH1, active compounds read low 0.995 | S. cerevisiae deletion strains, locus YKL160W, strain elf1, active compounds read low 0.983 | S. cerevisiae deletion strains, locus YKL190W, strain CNB1, active compounds read low 1 | S. cerevisiae deletion strains, locus YKR001C, strain vps1, active compounds read low 0.969 | S. cerevisiae deletion strains, locus YKR026C, strain gcn3, active compounds read low 0.98 | S. cerevisiae deletion strains, locus YKR091W, strain srl3, active compounds read low 0.998 | S. cerevisiae deletion strains, locus YLL001W, strain dnm1, active compounds read low 0.977 | S. cerevisiae deletion strains, locus YLL026W, active compounds read low 0.989 | S. cerevisiae deletion strains, locus YLL041C, strain sdh2, active compounds read low 0.995 | S. cerevisiae deletion strains, locus YLR027C, strain aat2, active compounds read low 0.987 | S. cerevisiae deletion strains, locus YLR039C, strain RIC1, active compounds read low 0.969 | S. cerevisiae deletion strains, locus YLR058C, strain SHM2, active compounds read low 0.994 | S. cerevisiae deletion strains, locus YLR102C, strain apc9, active compounds read low 0.987 | S. cerevisiae deletion strains, locus YLR221C, strain rsa3, active compounds read low 0.994 | S. cerevisiae deletion strains, locus YLR258W, strain gsy2, active compounds read low 0.981 | S. cerevisiae deletion strains, locus YLR262C, strain YPT6 (second series), active compounds read low 0.957 | S. cerevisiae deletion strains, locus YLR262C, strain YPT6, active compounds read low 0.994 | S. cerevisiae deletion strains, locus YLR268W, strain sec22, active compounds read low 0.981 | S. cerevisiae deletion strains, locus YLR320W, strain mms22, active compounds read low 0.957 | S. cerevisiae deletion strains, locus YLR330W, strain CHS5, active compounds read low 1 | S. cerevisiae deletion strains, locus YLR342W, strain FKS1 (second series), active compounds read low 0.981 | S. cerevisiae deletion strains, locus YLR342W, strain FKS1, active compounds read low 0.98 | S. cerevisiae deletion strains, locus YLR357W, strain rsc2, active compounds read low 0.965 | S. cerevisiae deletion strains, locus YLR370C, strain arc18, active compounds read low 1 | S. cerevisiae deletion strains, locus YLR371W, strain rom2, active compounds read low 0.981 | S. cerevisiae deletion strains, locus YLR384C, strain iki3, active compounds read low 0.971 | S. cerevisiae deletion strains, locus YLR418C, strain cdc73, active compounds read low 0.984 | S. cerevisiae deletion strains, locus YML016C, strain PPZ1, active compounds read low 0.985 | S. cerevisiae deletion strains, locus YML032C, strain rad52, active compounds read low 0.969 | S. cerevisiae deletion strains, locus YML120C, strain ndi1, active compounds read low 0.995 | S. cerevisiae deletion strains, locus YML124C, strain tub3, active compounds read low 0.976 | S. cerevisiae deletion strains, locus YMR058W, strain fet3, active compounds read low 1 | S. cerevisiae deletion strains, locus YMR078C, strain ctf18, active compounds read low 0.967 | S. cerevisiae deletion strains, locus YMR125W, strain sto1, active compounds read low 0.986 | S. cerevisiae deletion strains, locus YMR129W, active compounds read low 0.997 | S. cerevisiae deletion strains, locus YMR205C, strain PFK2, active compounds read low 0.978 | S. cerevisiae deletion strains, locus YMR223W, strain ubp8, active compounds read low 0.976 | S. cerevisiae deletion strains, locus YMR231W, strain pep5, active compounds read low 1 | S. cerevisiae deletion strains, locus YMR263W, strain SAP30, active compounds read low 1.01 | S. cerevisiae deletion strains, locus YMR307W, strain GAS1, active compounds read low 0.974 | S. cerevisiae deletion strains, locus YNL067W, strain RPL9B, active compounds read low 1.03 | S. cerevisiae deletion strains, locus YNL071W, strain lat1, active compounds read low 0.996 | S. cerevisiae deletion strains, locus YNL128W, strain TEP1, active compounds read low 1.02 | S. cerevisiae deletion strains, locus YNL153C, strain GIM3, active compounds read low 1.01 | S. cerevisiae deletion strains, locus YNL209W, strain ssb2, active compounds read low 0.987 | S. cerevisiae deletion strains, locus YNL233W, strain BNI4, active compounds read low 0.997 | S. cerevisiae deletion strains, locus YNL248C, strain rpa49, active compounds read low 0.987 | S. cerevisiae deletion strains, locus YNL250W, strain rad50, active compounds read low 0.989 | S. cerevisiae deletion strains, locus YNL271C, strain bni1, active compounds read low 0.992 | S. cerevisiae deletion strains, locus YNL298W, strain CLA4, active compounds read low 0.981 | S. cerevisiae deletion strains, locus YNL307C, strain MCK1, active compounds read low 0.948 | S. cerevisiae deletion strains, locus YNL322C, strain KRE1 (second series), active compounds read low 0.992 | S. cerevisiae deletion strains, locus YNL322C, strain KRE1, active compounds read low 0.999 | S. cerevisiae deletion strains, locus YNR049C, strain mso1, active compounds read low 0.996 | S. cerevisiae deletion strains, locus YNR052C, strain pop2, active compounds read low 0.975 | S. cerevisiae deletion strains, locus YOL006C, strain TOP1, active compounds read low 1.01 | S. cerevisiae deletion strains, locus YOL012C, strain htz1 1.06 | S. cerevisiae deletion strains, locus YOL147C, strain pex11, active compounds read low 0.976 | S. cerevisiae deletion strains, locus YOR001W, strain rrp6, active compounds read low 0.991 | S. cerevisiae deletion strains, locus YOR061W, strain CKA2, active compounds read low 0.981 | S. cerevisiae deletion strains, locus YOR069W, strain VPS5, active compounds read low 0.991 | S. cerevisiae deletion strains, locus YOR070C, strain gyp1, active compounds read low 0.99 | S. cerevisiae deletion strains, locus YOR080W, strain dia2, active compounds read low 0.981 | S. cerevisiae deletion strains, locus YOR083W, strain WHI5, active compounds read low 1 | S. cerevisiae deletion strains, locus YOR106W, strain vam3, active compounds read low 0.986 | S. cerevisiae deletion strains, locus YOR136W, strain idh2, active compounds read low 0.985 | S. cerevisiae deletion strains, locus YOR144C, strain elg1, active compounds read low 0.98 | S. cerevisiae deletion strains, locus YOR184W, strain ser1, active compounds read low 0.994 | S. cerevisiae deletion strains, locus YOR265W, strain rbl2, active compounds read low 0.991 | S. cerevisiae deletion strains, locus YOR270C, strain vph1, active compounds read low 1.02 | S. cerevisiae deletion strains, locus YOR290C, strain snf2, active compounds read low 0.958 | S. cerevisiae deletion strains, locus YOR316C, strain cot1, active compounds read low 0.976 | S. cerevisiae deletion strains, locus YPL051W, strain arl3, active compounds read low 0.99 | S. cerevisiae deletion strains, locus YPL055C, strain LGE1, active compounds read low 1.03 | S. cerevisiae deletion strains, locus YPL078C, strain atp4, active compounds read low 0.995 | S. cerevisiae deletion strains, locus YPL106C, strain sse1, active compounds read low 0.97 | S. cerevisiae deletion strains, locus YPL240C, strain hsp82, active compounds read low 0.988 | S. cerevisiae deletion strains, locus YPL241C, strain CIN2, active compounds read low 0.999 | S. cerevisiae deletion strains, locus YPR119W, strain clb2, active compounds read low 0.985 | S. cerevisiae deletion strains, locus YPR141C, strain kar3, active compounds read low 0.986 | S. cerevisiae deletion strains, locus YPR163C, strain tif3, active compounds read low 0.978 | S. cerevisiae deletion strains, locus YPR167C, strain met16, active compounds read low 0.982 | S. cerevisiae deletion strains, strain wtn01, active compounds read low 0.983 | S. cerevisiae strains, strain wild type, active compounds read low 0.995
